In PubChem BioAssay AID651703 (Broad Institute, 2012):
The campaign covered roughly 1,200 compounds. About 970 (81%) were called active. So high a share suggests a set chosen from earlier hits. The list is a sample of the results. Results with a measured potency or affinity are listed apart. A number with no mark means an inactive call. How the calls were made is not given here.

target: Transforming acidic coiled-coil-containing protein 3 (Homo sapiens) (UniProt Q9Y6A5); assay: inhibition of ARNT PAS-B/TACC3 complex formation – biochemical, AlphaScreen, cherry-picked samples, confirmation (AID 651703); conditions: AlphaScreen His-ARNT PAS-B / GST-TACC3 binding, luminescence; series mostly up to 68 µM; activity change, negative = inhibition: at the top concentration;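 further: TACC3 partner is the GST-tagged E629A mutant dimer; hits lower the signal meaning they disrupt ARNT binding to TACC3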

Going from `CC(C)NC(=O)Nc1ccc2c(c1)C(=O)N([C@H](C)CO)C[C@H](C)[C@@H](CN(C)C(=O)Cc1ccccc1)OCCCC[C@H](C)O2` to `CC(C)NC(=O)N(C)C[C@H]1OCCCC[C@H](C)Oc2ccc(NC(=O)Nc3ccccc3)cc2C(=O)N([C@H](C)CO)C[C@@H]1C`, the “activity change, negative = inhibition” value falls from -10.9% to -11.9%.

Going from `COc1ccc(NC(=O)Nc2ccc3c(c2)C(=O)N([C@H](C)CO)C[C@@H](C)[C@@H](CN(C)C(=O)CCC(F)(F)F)OCCCC[C@H](C)O3)cc1` to `C[C@@H]1CCCCO[C@H](CN(C)Cc2ccncc2)[C@H](C)CN([C@H](C)CO)C(=O)c2cc(NC(=O)C3CCCCC3)ccc2O1`, the “activity change, negative = inhibition” value rises from -17.6% to -9.09%.

First: CN(C)C(=O)c1cccc(-c2ccc3c(c2)[C@@H]2[C@@H](CCN2C(=O)c2cccnc2)[C@@H](CO)N3)c1
Second: Cc1ccc(CNC(=O)c2cc(-c3ccccc3)on2)cc1
The “activity change, negative = inhibition” value of the first is lower: -11.2% for the first, 4.88% for the second.

Compared with `O=C(C[C@H]1C=C[C@H](NS(=O)(=O)c2ccc(F)cc2)[C@H](CO)O1)N1CCN(c2ccccc2)CC1`, `O=c1ccc(-c2ccc(S(=O)(=O)Nc3ccc(F)cc3)s2)n[nH]1` is lower in “activity change, negative = inhibition” value: -5.74% for the first, -18.8% for the second.

First: C[C@H](CO)N1C[C@H](C)[C@@H](CN(C)Cc2ccccn2)Oc2ncc(C#CC3(O)CCCC3)cc2C1=O
Second: O=C(NCCN1CCCCC1)c1cc(-c2ccccc2)on1
The “activity change, negative = inhibition” value of the first is lower: -21.8% for the first, 4.24% for the second.

Compared with `COc1ccc(OC)c(-n2nnnc2SCC(=O)Nc2ccccc2OC)c1`, `COc1ccc(OC)c2nc3c(C(=O)NCCN(C)C)cccc3nc12` is higher in “activity change, negative = inhibition” value: -24.6% for the first, -2.27% for the second.

Going from `CC(=O)N(C)C1=C(O)c2ccccc2C(=O)C1=O` to `CN(C)CCNC(=O)c1cc(-c2ccccc2)on1`, the “activity change, negative = inhibition” value falls from 3.26% to -1.32%.

Going from `O=C(Nc1ccc2c(c1)OCO2)c1ccc2c(c1)OCO2` to `Cn1c(NC(=O)c2cc(-c3ccccc3)on2)nc2ccccc21`, the “activity change, negative = inhibition” value rises from -25.8% to -9.11%.

Compared with `CCn1cc(/C=C2/SC(=S)NC2=O)c(C)n1`, `COc1ccc(C2=C(C)CC(C)(C)NC2=O)cc1OC` is lower in “activity change, negative = inhibition” value: -2.57% for the first, -25.1% for the second.

Compared with `Nc1ccc2nn(-c3ccc(F)cc3)nc2c1`, `O=C(Nc1ncc2ccccc2n1)c1cc(-c2ccccc2)on1` is higher in “activity change, negative = inhibition” value: -35.2% for the first, -0.281% for the second.

Going from `O=C(NCc1ccccc1)c1cc(-c2ccccc2)on1` to `CCCCNC(=O)c1cc(-c2ccccc2)on1`, the “activity change, negative = inhibition” value falls from 2.2% to 1.77%.

Compared with `O=c1c(C=NCCCn2ccnc2)c(-c2ccccc2)[nH]n1-c1nc2ccccc2s1`, `Cc1[nH][nH]c(=O)c1C(c1ccc(Cl)cc1)c1c(C)[nH][nH]c1=O` is higher in “activity change, negative = inhibition” value: -25.4% for the first, 5.36% for the second.

Going from `Cc1[nH][nH]c(=O)c1C(c1ccc(Br)cc1)c1c(C)[nH][nH]c1=O` to `Cc1[nH][nH]c(=O)c1C(c1ccc(O)c(Br)c1)c1c(C)[nH][nH]c1=O`, the “activity change, negative = inhibition” value rises from -17.9% to -7.14%.
